# Compound activity from PubChem BioAssay.
# GLS inh: glutaminase GLS (human) inhibition; O94925; GLS enzymatic activity, qHTS titration; Potency, µM (top dose mostly 45.5 µM), for the others: top-dose activity change, negative = inhibition, usual class: inhibitors; 410,000 compounds, 0.21% hits; further: on the % scale 0 is the no-effect control and ±100 the full control effect
#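 hKGA; 45 mM KH2PO4 pH 8.2 + 0.02% Tween-20; cpd via pin tool; 1 mM Gln soln; GluOx/HRP/Amplex Red; RT 30 min; fluor. t0 & final.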
# Pol iota inh: blocks human DNA polymerase iota activity; Q9UNA4; Pol iota fluorescent replication assay, 10 min; Potency, µM (series often up to 115 µM), inactives show at the top dose activity, negative = inhibition, hits mostly inhibitors; 390,000 compounds, 1% hits; AID 588590
#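 Pol iota at 10 nM preincubated 15 min with compounds at room temperature; reaction started with fluorescent substrate, 50 nM final. Fluorescence read kinetically at 0 and 10 min; buffer-only wells as negative control.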
# Pol beta inh: inhibitors of human DNA polymerase beta; Pol beta primer extension/strand displacement, fluorescence kinetic; P06746; Potency, µM (top dose mostly 114 µM), without a hit: at the top dose activity change, negative = inhibition, usual class: inhibitors; 340,000 compounds, 1.3% hits; AID 485314; further: on the % scale 0 is the no-effect control and ±100 the full control effect
#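 Human Pol beta at 10 nM; strand-displacement substrate 50 nM final. Compound exposure 15 min at room temperature before start, reaction 10 min at room temperature.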
# Pol kappa inh: DNA polymerase kappa (human) inhibition. Potency, µM (series often up to 107 µM), inactives show top-dose activity, negative = inhibition, usual class: inhibitors. 400,000 compounds, 0.53% hits. purified Pol kappa, fluorescent DNA synthesis assay, 10 min. Q9UBT6; further: on the % scale 0 is the no-effect control and ±100 the full control effect
#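 10 nM Pol kappa was preincubated with compounds for 15 min at room temperature. Reaction started with 50 nM (final) substrate. Fluorescence read kinetically at 0 and 10 min.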
# GCN5L2 inh: GCN5L2 (KAT2A) acetyltransferase inhibition. GCN5L2 HAT assay, ThioGlo1 CoA-SH fluorescence. Potency, µM (titrated, usually from 58.9 µM), without a hit: at the top dose activity change, negative = inhibition, usual class: inhibitors. 390,000 compounds, 0.21% hits; further: on the % scale 0 is the no-effect control and ±100 the full control effect
# Target sequence (Q92830 whole entry, looked up): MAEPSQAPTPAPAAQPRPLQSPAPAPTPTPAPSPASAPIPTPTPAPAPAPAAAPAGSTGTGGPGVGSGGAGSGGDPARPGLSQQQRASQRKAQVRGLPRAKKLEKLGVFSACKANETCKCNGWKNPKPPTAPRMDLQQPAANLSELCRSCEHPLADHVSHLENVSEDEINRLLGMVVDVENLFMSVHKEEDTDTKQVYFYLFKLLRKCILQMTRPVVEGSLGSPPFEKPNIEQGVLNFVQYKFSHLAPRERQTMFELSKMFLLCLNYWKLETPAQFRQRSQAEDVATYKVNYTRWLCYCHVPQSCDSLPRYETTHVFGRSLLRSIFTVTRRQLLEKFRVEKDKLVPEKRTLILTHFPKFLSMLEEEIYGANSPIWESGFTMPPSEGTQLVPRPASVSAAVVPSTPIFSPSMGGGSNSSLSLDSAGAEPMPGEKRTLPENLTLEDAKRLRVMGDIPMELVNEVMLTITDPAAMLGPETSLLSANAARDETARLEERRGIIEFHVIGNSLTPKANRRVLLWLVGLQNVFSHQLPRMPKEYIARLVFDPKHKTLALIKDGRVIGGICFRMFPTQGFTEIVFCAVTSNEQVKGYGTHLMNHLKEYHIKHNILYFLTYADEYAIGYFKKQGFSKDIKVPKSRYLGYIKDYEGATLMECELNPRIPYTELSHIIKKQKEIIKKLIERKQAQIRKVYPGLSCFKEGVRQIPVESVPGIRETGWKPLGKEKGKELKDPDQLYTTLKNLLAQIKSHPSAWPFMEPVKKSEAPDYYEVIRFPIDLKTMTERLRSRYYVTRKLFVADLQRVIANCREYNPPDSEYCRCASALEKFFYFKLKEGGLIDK
#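 Titration-based screen in which CoA formation is detected via maleimide probe ThioGlo1 (50uM) turning fluorescent on thiol reaction; substrates H3(1-25) 75uM and acetyl-CoA 70uM, GCN5L2 20nM, 20 min incubation at room temperature.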
# Pol eta inh: blocks human DNA polymerase eta activity. Q9Y253. recombinant Pol eta, fluorescent DNA replication assay. Potency, µM (top dose mostly 114 µM), without a hit: top-dose activity change, negative = inhibition, actives largely listed as inhibitors. 390,000 compounds, 1.2% hits; further: on the % scale 0 is the no-effect control and ±100 the full control effect
#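 Fluorescent replication assay: 50 nM final substrate added after a 15 min room-temperature compound preincubation with 10 nM enzyme. Signal taken at 0 min and again at 10 min.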
# Numbers without * were called inactive; ? = inconclusive; · = not tested or not shown; [ ] = remark or other dose. Shown are actives, neighbours in structure and some others; about 2.4% of the full set was active somewhere. The call rests on the fitted dose curve; in most records, active means well fitted inhibition curve with a large enough effect; inconclusive means small, poorly fitted or top-dose-only effect, or another doubt; inactive means no such curve, though single readings can be large or run the other way. Potency means the concentration at half of the fitted maximal effect.
SMILES,GLS inh,Pol iota inh,Pol beta inh,Pol kappa inh,GCN5L2 inh,Pol eta inh
CC(=O)c1ccc(Sc2ccccc2)c([N+](=O)[O-])c1,1%,39%,-1%,-3%,-4%,-13%
Cc1ccc(NCc2ccccc2OCc2ccccc2F)cc1,16%,4%,-1%,-11%,-5%,6%
O=C(CN1C(=O)COc2ccc(S(=O)(=O)N3CCCC3)cc21)N1CCN(c2ccc(F)cc2)CC1,-3%,26%,13%,-12%,0%,-6%
COc1ccc2c(N)c(C(=O)NN)[nH]c2c1,13µM*,253%,-1%,-2%,-5%,2%
CCOC(=O)c1cnn2c(N)c(C#N)nnc12,-2%,89µM*,4%,-8%,-3%,?
Cc1ccc(OCCNC(=O)CNC(=O)Cc2cccc3ccccc23)cc1,·,-5%,·,0%,·,·
CCOC(=O)c1cc(S(=O)(=O)N2CCN(c3ccc(F)cc3)CC2)[nH]n1,11%,-4%,1%,-2%[60.1 µM],-6%,-10%
c1ccc(Oc2nc(N3CCOCC3)nc(N3CCOCC3)n2)cc1,0%,-29%,89µM*,-3%,-5%,-11%
COc1ccc(Cc2nnc(Nc3ccccc3)s2)cc1Br,4%,?,56µM*,-2%,-20%,?
O=C(CCc1nc2sc3c(c2c(=O)[nH]1)CCCC3)NCCOc1ccccc1,5%,?,·,-23%,-8%,?
Cc1cc(N2C(=O)C3C4C=CC(C4)C3C2=O)ccc1NC(=O)c1cccs1 (stereo unspecified),4%,?,32µM*,-30%,-12%,?
COCCN(C(=O)COC(=O)/C=C/c1ccc(OC)c(OC)c1)c1c(N)n(Cc2ccccc2)c(=O)[nH]c1=O,-3%,2%,·,3%,1%,-1%
CCc1ccccc1NC(=O)CCS(=O)(=O)c1ccc(Br)cc1,-5%,0%,35µM*,-18%,21%,-18%
CSc1ccc(NC(=O)Nc2ccc(C(=O)NCC(=O)O)cc2)cc1,?,5%,28µM*,-20%,-13%,?
O=C(Nc1cccc(C(F)(F)F)c1)c1ccc2snnc2c1,-3%,9%,-1%,-5%,-3%,-17%
COc1cc2c(cc1OC)C1O[C@](c3ccsc3)(C2)Oc2cc(-c3ccccc3)oc(=O)c21,·,·,13µM*,·,-13%[12.7 µM],·
C=CCNS(=O)(=O)c1cc2c3c(c1)CCN3C(=O)CC2,0%,28µM*,1%,79µM*,-2%,-4%
CNC(=O)c1cc(Nc2nnc(-c3ccc(O)cc3)c3ccccc23)ccc1OC,11µM*,7%,?,-13%,1%,?
C[C@@H]1NC(=O)c2cc([N+](=O)[O-])cc(I)c2OCC[C@@H](C(N)=O)NC(=O)[C@H](CCC(=O)O)NC1=O,·,·,-12%,·,-3%,·
CCOc1ccc2oc(=O)cc(CN3CCN(C(=O)c4ccc(Cl)cc4)CC3)c2c1,2%,?,-16%,?,-5%,-8%
Nc1c(C(=O)Nc2ccc(S(=O)(=O)N3CCCC3)cc2)sc2nc3cc4c(cc3cc12)CCC4,4%,137%,-10%,-4%,3%,-18%
O=C1Nc2ccc3sc4ccccc4c3c2C1=O,5%,22µM*,5.6µM*,-30%,-1%,?
O=C(CSc1ccc2nnc(-c3cccs3)n2n1)N1CCCC1,-3%,51%,45µM*,0%,?,-14%
Cc1nnc(N/N=C/c2ccccc2C(F)(F)F)n1N,-1%,?,0%,-2%,-11%,-14%
COc1ccc(-c2c[n+](CC(=O)c3ccccc3)c3n2CCCCC3)cc1,-4%,-4%,21%,-15%,3%,-15%
SMILES,GLS inh,Pol iota inh,Pol beta inh,Pol kappa inh,GCN5L2 inh,Pol eta inh
O=C(CCC(=O)c1cccs1)Nc1ccc(N2CCCCC2)cc1,2%,?,?,?,-24%,89µM*
OCCN(CCO)c1nc(N2CCCCC2)c2nc(N(CCO)CCO)nc(N3CCCCC3)c2n1,16%,4%,0%,2%[60.1 µM],25µM*,-4%
O=[N+]([O-])c1ccccc1N=Nc1ccc(O)cc1O,-18%,?,·,?,·,?
COC(=O)C(Cc1ccccc1)NS(=O)(=O)c1cc(Br)ccc1Br (stereo unspecified),·,2%,·,-11%,·,·
COc1ccc(CNC(=O)c2cnc(C)cn2)cc1,-29%,?,28µM*,-7%,-7%,16µM*
CCOc1ccccc1NC(=O)Cn1c(=O)n(-c2ccc(C)c(C)c2)c(=O)c2oc3ccccc3c21,-1%,12%,14%,1%,1%,-11%
COc1cccc(CNC(=O)c2ccc3c(c2)nc2n3CCC(C)C2)c1OC (stereo unspecified),-10%,4%,-3%,-16%[60.1 µM],1%,0%
COc1ccc(-c2ccc3c(c2)c(-c2cccs2)c(-c2cc(OC)cc(OC)c2)n3C)cc1,-1%,-3%,·,3%,20µM*,-8%
CCN1C(=O)/C(=C\C=C\c2ccccc2[N+](=O)[O-])SC1=S,-1%,59%,22%,-4%,-13%,-13%
O=C(Nc1ccc(Cl)cc1Cl)c1cnn2c1NC(=C1CC1)C=C2C(F)F,·,28%,·,6%,·,·
CC(=O)c1cccc(CN2CCCC(C(=O)Nc3ccc(-c4ccco4)cc3)C2)c1 (stereo unspecified),4%,45µM*,-2%,-6%,-29%,?
O=C(NCc1ccco1)C1c2ccccc2Oc2ccccc21,-24%,?,18µM*,?,-3%,7.9µM*
Cc1ccc2scc(N3CCN(c4ccc(F)cc4)CC3)c(=O)c2c1,20%,12%,2%,-3%[60.1 µM],-12%,-11%
CSCC[C@H](N)C(=O)N[C@@H](CCCN=C(N)N)C(=O)N[C@@H](CC(C)C)C(=O)N[C@@H](Cc1ccccc1)C(=O)N[C@H](C(=O)O)C(C)C,·,·,·,-9%[60.1 µM],41%,·
COC(=O)c1ccc(C)c(NC(=O)CCc2ccc(OC)c(OC)c2)c1,4%,17%,-6%,?,-3%,-15%
COc1ccccc1-c1cc(=O)c2cc(O)ccc2o1,·,·,·,-9%[19.4 µM],·,·
CSc1ncc(CN2CCN(C3CCCCC3)C(CCO)C2)cn1 (stereo unspecified),2%,17%,3%,-3%,14µM*,-16%
COc1cc(/C=C(\C#N)c2nc3ccc(C)cc3[nH]2)c([N+](=O)[O-])cc1OC,11%,-5%,?,-12%,-3%,?
COc1ccc(CCN2CCC[C@H](CN3CCc4cc(OC)c(OC)cc4CC3=O)C2)cc1OC,·,·,·,10%[60.1 µM],-17%,·
O=C(N/N=C/c1cc(Cl)ccc1O)c1ccc(Br)cc1,0%,?,10µM*,?,-25%,?
CCc1ccc(S(=O)(=O)c2c(C(=O)c3ccccc3)cnc3ccc(CC)cc23)cc1,2%,34%,3%,-2%,-5%,-10%
